Pf growth 96h = P. falciparum growth inhibition at 96 hour, primary screen for plastid delayed-death inhibitors; hit rate 6.9% among 320,000; AID 504834; Potency, µM (highest dose often 28.7 µM), inactives show at the top dose activity change, negative = inhibition, actives largely listed as inhibitors; P. falciparum luciferase reporter growth, 96 h; also: potency is read from the fitted curve at half-maximal effect; % is scaled to controls: 0 for no effect and ±100 for the full control effect
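Two-generation exposure (96 h) targets delayed-death phenotype. Reporter parasites carrying integrated firefly luciferase, in red cells at 2% hematocrit and 0.05% parasitemia final, kept at 37 C, 5% CO2; luminescence loss indicates inhibition.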
HCMV inh = blocks human cytomegalovirus replication; hit rate 4.5% among 410,000; HFF cells, HCMV-luciferase reporter, 72 h; active compounds read low; activity change, negative = inhibition, % at 57.5 µM; in the data active = activity change below about -60%; inconclusive = no clear call, values can overlap the other calls; inactive = above about -39%; also: % is scaled to controls: 0 for no effect and ±100 for the full control effect
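After 16 h attachment at 37C, HFF cells received test compound and HCMV-luciferase (1 PFU/cell); reporter luminescence read 72 h later, data normalized against buffer-only and known inhibitor Salinomycin.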
SARS PLP yeast = SARS-CoV PLP inhibition in yeast. S. cerevisiae expressing SARS-CoV PLpro, growth rescue. Potency, µM (series often up to 32.9 µM), for the others: top-dose activity, positive = growth rescue, usual class: activators. hit rate 0.19% among 330,000; calls by dose curve; also: potency is read from the fitted curve at half-maximal effect; 0% is about no effect; nearly all actives have a fitted effect of over 55% in size
Pf growth 48h = P. falciparum growth inhibition at 48 hours (one generation) | P. falciparum luciferase growth in erythrocytes, 48 h | Potency, µM (titrated, usually from 28.7 µM), for the others: at the highest dose activity change, negative = inhibition, actives largely listed as inhibitors | hit rate 5.9% among 310,000 | AID 504832; also: potency is read from the fitted curve at half-maximal effect; % is scaled to controls: 0 for no effect and ±100 for the full control effect
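Firefly luciferase activity from engineered P. falciparum reports growth; inhibitors lower the luminescent signal. Cultures contained 2% hematocrit erythrocytes at 0.1% final parasitemia.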
HCV inh = inhibitors of hepatitis C virus infection; Huh7.5.1 HCVcc-Cre infection, luciferase reporter, 44 h; Potency, µM (highest dose often 41.8 µM), without a hit: top-dose activity change, negative = inhibition, most hits filed as inhibitors; AID 651820; hit rate 3.4% among 340,000; also: potency is read from the fitted curve at half-maximal effect; % is scaled to controls: 0 for no effect and ±100 for the full control effect
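After 44 h co-culture of compound, cells and HCVcc-Cre (~0.5 moi), substrate is added for 15 min at room temperature and luciferase measured over 15 sec. Cells were seeded at 1,000/well and pre-cultured 4 h.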
Sm TGR block = S. mansoni TGR enzyme inhibition; Q962Y6; purified TGR, DTNB reduction, TNB absorbance 405 nm; Potency, µM (doses to about 114 µM), for inactives: top-dose activity change, negative = inhibition, most hits filed as inhibitors; hit rate 3% among 360,000; also: potency is read from the fitted curve at half-maximal effect; % is scaled to controls: 0 for no effect and ±100 for the full control effect; nearly all actives have a fitted effect of over 60% in size
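First, TGR (20 nM dispensed) and NADPH were mixed with compound. Second, a 15 min room-temperature incubation followed. Third, further NADPH and then DTNB were added to start the reaction. Finally, TNB absorbance was monitored kinetically.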
Starred values were filed as active, the others as inactive; u = inconclusive; x = not tested or not shown; ! = a repeat was not active. Only some compounds are listed: those with a hit (about 15% of all), similar ones and a draw of the others. Unless noted, calls follow the shape of the dose curve; as a rule, active = well fitted curve in the direction sought with a large enough effect; inconclusive = small, poorly fitted or top-dose-only effect, or another doubt; inactive = no such curve, though single readings can be large; an effect the other way counts as inactive or inconclusive.

SMILES | Pf growth 96h | HCMV inh | SARS PLP yeast | Pf growth 48h | HCV inh | Sm TGR block
CCC(C)(C)n1nnnc1C(c1ccc(N(C)C)cc1)N1CCN(C2CCCCC2)CC1 (centres undefined) | x | -1.4 | 2.2% | -6.8% | -0.3% | 22.4µM*
Cc1ccc2nc3cc([N+](=O)[O-])cc([N+](=O)[O-])c3cc2c1 | u | 57.1 | -22.9% | u | u | 2.51µM*
Cc1ccc(-c2noc(CNC(=O)COc3ccccc3C)n2)cc1 | -14.4% | -0.1 | -3.3% | 15.5% | 10.4% | -26.0%
O=C(Cc1ccccc1)N1O[C@H]2C=C[C@@H]1C2 | x | 2.3 | x | x | x | x
CCOC(=O)c1c(NC(C)=O)c2c3c(sc2n1Cc1nc(-c2ccccc2C)oc1C)CCCC3 | x | 4.6 | x | x | x | 0.8%
O=C(NCCc1csc(-c2cccnc2)n1)c1ccco1 | -5.7% | -27.1 | -8.2% | x | 11.2% | 0.0%
C=C(C)C(=O)Nc1cccc(C2=NOC3(C2)C[C@@H](C(N)=O)N(C(=O)c2cc([N+](=O)[O-])cc([N+](=O)[O-])c2C)C3)c1 (some centres undefined) | u | 53.0 | 1.1% | u | -20.2% | 2.5%
CCC(=O)Nc1c2c(nc3c1CCC3)CCCC2 | 2.08µM* | 2.1 | -3.6% | 6.5% | 8.4% | -6.3%
Cc1ccccc1N1CCN(C2CCCN(C(=O)c3cn4cccc(C)c4n3)C2)CC1 (centres undefined) | u | -32.0 | -2.5% | u | 11.2µM* | 15.5%
Cc1cc(Nc2ccccc2)nn1C(=O)c1ccc(Br)cc1 | x | u | -55.7% | 14.6% | 14.1µM* | 0.4%
CCOc1cc(/C=N/NS(=O)(=O)c2ccc(OC)cc2)ccc1OCCN1CCOCC1 | 5.22µM* | -23.8 | 8.7% | 0.1% | 6.3% | -18.4%
Cn1c(NCc2ccco2)nc2c1c(=O)n(Cc1ccc(Cl)cc1Cl)c(=O)n2C | x | x | -11.1% | -24.1% | -26.9% | -17.8%
NS(=O)(=O)c1cccc(NC(=O)CSc2nn(-c3ccccc3)c(=S)s2)c1 | 1.17µM* | -19.7 | -1.6% | 1.85µM* | u | -12.7%
COCCOC(=O)C1=C(C)NC(C)=C(C(=O)OC/C=C/c2ccccc2)C1c1cccc([N+](=O)[O-])c1 (centres undefined) | 8.49µM* | x | x | 10.7µM* | x | x
N#Cc1ccccc1OCC(=O)NCCNC(=O)COc1ccccc1C#N | u | 12.7 | -4.6% | u | -5.1% | -5.3%
CCOC(=O)C1=C(N)Oc2cc(O)ccc2C1c1cccc([N+](=O)[O-])c1 (centres undefined) | -63.8% | -68.7* | -4.1% | -8.1% | u | x
Cc1cccc(-c2nc(C#N)c(NC3CCCCC3)o2)c1 | 4.65µM* | 64.0 | -3.5% | 64.5% | u | -3.8%
CCCn1nnnc1-c1ccc(Cl)cc1 | -1.8% | 1.6 | 22.0% | -1.8% | -3.0% | 10.4%
Cn1c(SCc2ccc(Br)cc2)nc2ccccc2c1=O | u | -35.3 | 2.1% | 0.0% | u | -0.8%
C=CCn1c(SCC(=O)Nc2ccccc2OC)nc2c([nH]c3ccccc32)c1=O | 4.15µM* | 10.3 | -1.9% | u | -13.1% | -27.0%
CCOC(=O)/C=C/[C@H]1CCc2cccc(Cl)c2O1 | 6.2% | 25.0 | -0.5% | u | 0.0% | u
CNC(=S)N/N=C1\C(=O)c2cccc3cccc1c23 | u | -106.4* | -6.2% | 0.0% | 2.5% | -3.0%
Cc1cccc(-c2nc(CCNC(=O)c3ccco3)cs2)c1 | x | -68.2*! | x | x | x | 0.3%
Cc1csc(NC(=O)/C=C/c2ccco2)n1 | 184.0% | 47.1 | 17.8% | 253.7% | 14.3% | 50.1µM*
COc1cc(NC(=O)c2cc(Cl)nnc2Cl)cc(OC)c1OC | u | 0.8 | 0.5% | 11.7µM* | -3.0% | -5.0%
Cc1cc(C)c(C)c(S(=O)(=O)N2CCC(C(=O)NC3=NCCS3)CC2)c1C | u | -13.2 | -2.1% | u | 2.7% | -1.7%
